Among the data in PubChem BioAssay (EPA / NIEHS) are outcome and AC50 values, retold here.

The source made the active and inactive calls. The calls were made as follows: active = hit-call score of the fitted dose curve at least 0.9, where 1 is the maximum; inactive = score below 0.9.

Experiment [1] is described as follows: ATG_E_Box_CIS: Attagene CIS-FACTORIAL HepG2 Assay for human Enhancer Box (E-box) (AID 2282936). As to conditions: HepG2 E-box cis-reporter transcription, actives raise or lower the signal. Summed up:
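Measured 24 h post-dosing in HepG2 cells transfected with multiple cis-regulated reporter units, signal being reporter mRNA induction detected by fluorescent RT-PCR with capillary electrophoresis; gain or loss fitted against DMSO.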

The nature of experiment [2]: ATG_M_61_CIS: Attagene CIS-FACTORIAL HepG2 Assay for M61 Transcription Factor (Internal Marker) (AID 2282937). As to conditions: HepG2 Attagene CIS-FACTORIAL M61 internal marker reporter; actives raise or lower the signal. An outline of the steps:
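This endpoint serves as an internal background control within a multiplexed HepG2 cis-reporter panel. Cells are exposed for 24 h; reporter mRNA is amplified, fluorescently labelled and sized by capillary electrophoresis, with DMSO as negative control.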

Experiment [3] can be described thus: ATG_EGR_CIS: Attagene CIS-FACTORIAL HepG2 Assay for human Early Growth Response 1 (EGR1) (AID 2282938). As to conditions: HepG2 Attagene CIS-FACTORIAL EGR reporter mRNA; actives raise or lower the signal. An outline of the steps: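 HepG2, transient MRTU transfection (cis promoters), 24 h compound. RNA → RT (oligo-dT) → PCR → 6-FAM labelling → HpaI cut → CE fluorescence. Bidirectional fit, DMSO baseline.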

Experiment [4] is described as follows: ATG_M_19_CIS: Attagene CIS-FACTORIAL HepG2 Assay for M19 Transcription Factor (Internal Marker) (AID 2282939). As to conditions: HepG2 Attagene CIS-FACTORIAL M19 internal marker reporter; actives raise or lower the signal. An outline of the steps:
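Transfect HepG2 with MRTU reporter library → dose chemical, 24 h → isolate total RNA, reverse-transcribe with oligo(dT) → PCR, 6-FAM label, HpaI cut (2 h, 37 C) → capillary electrophoresis. Bidirectional fit vs DMSO.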

A short description of experiment [5]: ATG_ERE_CIS: Attagene CIS-FACTORIAL HepG2 Assay for Estrogen Response Element (ERE) (AID 2282940). The following applies: HepG2 ERE cis-reporter, Attagene RNA transcript; actives raise or lower the signal. An outline of the steps: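 Transient MRTU transfection of human HepG2; cis-element promoters; 24 h dosing; total RNA → RT (oligo dT) → PCR → 6-FAM primer extension → HpaI digest → CE fluorescence. Bidirectional fit, DMSO baseline.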

A short description of experiment [6]: ATG_Ets_CIS: Attagene CIS-FACTORIAL HepG2 Assay for human Erythroblast Transformation Specific (ETS) (AID 2282941). The following applies: HepG2 ETS cis-reporter transcription, actives raise or lower the signal. Summed up: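 Multiplexed reporter transcript profiling: HepG2, 24 h treatment, total RNA to cDNA, PCR, 6-FAM labelling, HpaI cut, capillary electrophoresis. Gain- or loss-of-signal fitted against DMSO.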

The target in experiment [7] is Hepatocyte nuclear factor 3-beta (Homo sapiens) (UniProt Q9Y261). Nature of the experiment: ATG_FoxA2_CIS: Attagene CIS-FACTORIAL HepG2 Assay for human Forkhead box A2 (FOXA2) (AID 2282942). The following applies: HepG2 cis-reporter transcription factor activity, 24 h; actives raise or lower the signal. Summed up: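 Cells: HepG2, transient multiplex reporter transfection. Exposure 24 h. Detection: reporter-specific RT-PCR, fluorescent labelling, restriction digest, capillary electrophoresis. Analysis: bidirectional curve fit, DMSO as negative control.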
Sequence of Hepatocyte nuclear factor 3-beta (Homo sapiens) (Q9Y261 whole entry, looked up): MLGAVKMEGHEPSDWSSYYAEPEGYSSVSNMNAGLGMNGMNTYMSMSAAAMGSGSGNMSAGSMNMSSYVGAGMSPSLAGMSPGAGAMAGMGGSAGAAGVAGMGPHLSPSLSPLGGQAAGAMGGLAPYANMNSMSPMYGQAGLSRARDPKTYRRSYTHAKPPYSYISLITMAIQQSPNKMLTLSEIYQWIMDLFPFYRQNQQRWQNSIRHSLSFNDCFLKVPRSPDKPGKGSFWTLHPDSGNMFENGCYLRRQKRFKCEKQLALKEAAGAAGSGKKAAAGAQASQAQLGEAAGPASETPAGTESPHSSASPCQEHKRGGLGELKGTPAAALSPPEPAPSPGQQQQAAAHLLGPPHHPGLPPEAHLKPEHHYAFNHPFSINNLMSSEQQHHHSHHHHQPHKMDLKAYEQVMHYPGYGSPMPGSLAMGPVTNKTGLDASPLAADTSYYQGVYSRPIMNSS

Experiment [8] is described as follows: ATG_FoxO_CIS: Attagene CIS-FACTORIAL HepG2 Assay for human Forkhead box O (FoxO) (AID 2282943). The following applies: HepG2 Attagene cis-reporter, FoxO element, mRNA; actives raise or lower the signal. An outline of the steps: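 Values reflect reporter mRNA induction or loss in HepG2 cells 24 h post-dosing, fitted bidirectionally with DMSO as negative control and baseline. Detection used RT-PCR and fluorescence capillary electrophoresis.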

Experiment [9] is described as follows: ATG_GATA_CIS: Attagene CIS-FACTORIAL HepG2 Assay for human GATA Binding Protein (AID 2282944). The following applies: HepG2 GATA cis-element reporter, Attagene multiplex mRNA; actives raise or lower the signal. An outline of the steps:
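Transient MRTU transfection, HepG2, 24 h compound exposure. Total RNA → oligo(dT) RT → PCR → 6-FAM primer extension → HpaI cut → CE. Bidirectional fit vs DMSO.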

Experiment [10] in a line: ATG_GLI_CIS: Attagene CIS-FACTORIAL HepG2 Assay for human Zinc Finger Protein GLI1 (AID 2282945). The following applies: HepG2, Attagene cis-factorial reporter mRNA, GLI element; actives raise or lower the signal. Summed up:
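HepG2 cells transiently transfected with cis-promoter multiplexed reporter units report endogenous transcription factor activity. After 24 h chemical exposure, reporter mRNA was quantified by RT-PCR, 6-FAM labelling, HpaI digestion and capillary electrophoresis, with bidirectional fitting against DMSO.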

Experiment [11] can be described thus: ATG_GRE_CIS: Attagene CIS-FACTORIAL HepG2 Assay for human Glucocorticoid Response Elements (GRE) (AID 2282947). As to conditions: HepG2 GRE cis-reporter, Attagene multiplex mRNA; actives raise or lower the signal. Summed up: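 HepG2, transient cis-reporter transfection, 24 h. Reporter mRNA: RT-PCR then CE, fluorescence. Fit both directions vs DMSO.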
A short description of experiment [12]: ATG_ISRE_CIS: Attagene CIS-FACTORIAL HepG2 Assay for human Interferon Regulatory Factor 1 (IRF1) binding to an Interferon-Stimulated Response Element (ISRE) (AID 2282948). As to conditions: HepG2 ISRE cis-reporter (Attagene), mRNA transcription readout; actives raise or lower the signal. Summed up:
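Signal reflects induction or loss of ISRE-linked reporter mRNA in transiently transfected HepG2 cells after a 24 h treatment, detected by fluorescent RT-PCR fragments on capillary electrophoresis and normalised to DMSO.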

The nature of experiment [13]: ATG_M_32_CIS: Attagene CIS-FACTORIAL HepG2 Assay for M32 Transcription Factor (Internal Marker) (AID 2282949).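 Also: background control marker of the multiplexed CIS panel rather than a real target.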 The following applies: HepG2 Attagene cis-factorial M32 reporter, mRNA; actives raise or lower the signal. An outline of the steps: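 Using DMSO as baseline, bidirectional curve fits were applied to reporter mRNA signals. These came from transiently transfected HepG2 cells exposed for 24 h, with RNA analysed by RT-PCR, FAM primer extension, HpaI digestion and CE.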

Experiment [14] in a line: ATG_M_06_CIS: Attagene CIS-FACTORIAL HepG2 Assay for M06 Transcription Factor (Internal Marker) (AID 2282950). The following applies: HepG2 Attagene CIS-FACTORIAL M06 internal marker reporter; actives raise or lower the signal. Summed up: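 Read-out is fluorescence of labelled reporter cDNA fragments resolved by capillary electrophoresis after RT-PCR. Cells: HepG2 carrying transfected cis-promoter reporter units, treated 24 h. Gain or loss of signal fitted relative to DMSO.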

The target in experiment [15] is Hepatocyte nuclear factor 6 (Homo sapiens) (UniProt Q9UBC0). Description: ATG_HNF6_CIS: Attagene CIS-FACTORIAL HepG2 Assay for human Hepatocyte Nuclear Factor 6 (HNF6) (AID 2282952). As to conditions: HepG2 Attagene cis-factorial HNF6 reporter transcription; actives raise or lower the signal. Summed up: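 Readout: fluorescent reporter-transcript fragments resolved by capillary electrophoresis after RT-PCR, reflecting endogenous factor activity in transfected HepG2. Exposure 24 h. Gain or loss of signal fitted bidirectionally against DMSO.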
Sequence of Hepatocyte nuclear factor 6 (Homo sapiens) (Q9UBC0 whole entry, looked up, the tested form may be a part): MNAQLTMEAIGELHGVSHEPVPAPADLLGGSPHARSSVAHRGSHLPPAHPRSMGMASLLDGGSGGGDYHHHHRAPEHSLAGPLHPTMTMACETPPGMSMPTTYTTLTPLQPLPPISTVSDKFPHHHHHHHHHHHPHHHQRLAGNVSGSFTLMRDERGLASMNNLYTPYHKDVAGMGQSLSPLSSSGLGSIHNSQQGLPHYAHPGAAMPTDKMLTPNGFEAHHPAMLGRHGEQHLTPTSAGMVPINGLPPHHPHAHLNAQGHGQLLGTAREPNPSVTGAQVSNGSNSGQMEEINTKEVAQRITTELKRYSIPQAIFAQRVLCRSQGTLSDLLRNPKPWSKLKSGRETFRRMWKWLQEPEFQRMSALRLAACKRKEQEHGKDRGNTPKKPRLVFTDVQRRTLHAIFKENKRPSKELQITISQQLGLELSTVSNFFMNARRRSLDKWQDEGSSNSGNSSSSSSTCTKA

In experiment [16] the target is Heat shock factor protein 1 (Homo sapiens) (UniProt Q00613). Description: ATG_HSE_CIS: Attagene CIS-FACTORIAL HepG2 Assay for human Heat Shock Transcription Factor 1 (HSE) (AID 2282953). As to conditions: HepG2 HSE cis-reporter, Attagene RNA transcription; actives raise or lower the signal. An outline of the steps: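 HepG2, transient MRTU transfection, cis-promoter reporters (endogenous TF activity). 24 h compound. RNA → oligo(dT) RT → PCR → 6-FAM primer extension → HpaI cut → CE. Bidirectional fit vs DMSO.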
Sequence of Heat shock factor protein 1 (Homo sapiens) (Q00613 whole entry, looked up): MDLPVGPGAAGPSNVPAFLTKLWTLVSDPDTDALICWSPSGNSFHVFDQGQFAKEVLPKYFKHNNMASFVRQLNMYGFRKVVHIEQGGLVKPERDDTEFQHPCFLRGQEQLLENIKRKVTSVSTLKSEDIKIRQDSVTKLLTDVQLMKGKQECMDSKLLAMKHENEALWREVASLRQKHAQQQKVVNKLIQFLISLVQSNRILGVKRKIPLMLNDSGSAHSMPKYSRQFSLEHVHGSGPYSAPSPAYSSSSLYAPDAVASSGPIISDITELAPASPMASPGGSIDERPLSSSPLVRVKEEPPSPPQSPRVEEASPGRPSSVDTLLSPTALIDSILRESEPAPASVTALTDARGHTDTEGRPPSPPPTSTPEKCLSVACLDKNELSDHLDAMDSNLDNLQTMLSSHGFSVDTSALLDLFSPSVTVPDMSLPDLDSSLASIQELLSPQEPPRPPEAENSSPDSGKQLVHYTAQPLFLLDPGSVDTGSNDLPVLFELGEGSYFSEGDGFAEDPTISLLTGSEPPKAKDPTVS

Experiment [17] is described as follows: ATG_MRE_CIS: Attagene CIS-FACTORIAL HepG2 Assay for human Metal Responsive Element (MRE) (AID 2282954). As to conditions: HepG2 MRE cis-reporter transcription, Attagene multiplex; actives raise or lower the signal. Summed up: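 Readout: capillary electrophoresis of 6-FAM-labelled, HpaI-digested RT-PCR reporter products. System: HepG2 cells carrying transient multiplexed cis reporters, dosed 24 h. Analysis: bidirectional fit, DMSO baseline.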

Experiment [18] can be described thus: ATG_PBREM_CIS: Attagene CIS-FACTORIAL HepG2 Assay for human Phenobarbital-responsive Enhancer Module (PBREM) (AID 2282955). The following applies: HepG2 PBREM cis-reporter, Attagene multiplexed transcription; actives raise or lower the signal. An outline of the steps: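 HepG2, transient MRTU transfection, 24 h dosing; RNA → oligo(dT) RT → PCR → 6-FAM extension → HpaI → CE. Bidirectional fit vs DMSO.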

Experiment [19] concerns the target Paired box protein Pax-6 (Homo sapiens) (UniProt P26367). Description: ATG_Pax6_CIS: Attagene CIS-FACTORIAL HepG2 Assay for human Paired Box 6 (PAX6) (AID 2282956). The following applies: HepG2 CIS-FACTORIAL PAX6 reporter transcription, RNA readout; actives raise or lower the signal. Summed up:
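Values derive from bidirectional curve fitting of reporter mRNA signal relative to DMSO. HepG2 cells bearing transfected cis-regulated MRTUs were exposed for 24 h; transcripts were read by RT-PCR and capillary electrophoresis.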

The target in experiment [20] is Hypoxia-inducible factor 1-alpha (Homo sapiens) (UniProt Q16665). Nature of the experiment: ATG_HIF1a_CIS: Attagene CIS-FACTORIAL HepG2 Assay for human Hypoxia Inducible Factor 1 (HIF1A) (AID 2282951). As to conditions: HepG2 Attagene cis-factorial HIF1a reporter transcription; actives raise or lower the signal. An outline of the steps: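 HepG2, transient cis-reporter library, 24 h dosing. RNA → RT (oligo dT) → PCR → 6-FAM primer extension → HpaI → CE. Bidirectional curve fit vs DMSO.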
Sequence of Hypoxia-inducible factor 1-alpha (Homo sapiens) (Q16665 whole entry, looked up): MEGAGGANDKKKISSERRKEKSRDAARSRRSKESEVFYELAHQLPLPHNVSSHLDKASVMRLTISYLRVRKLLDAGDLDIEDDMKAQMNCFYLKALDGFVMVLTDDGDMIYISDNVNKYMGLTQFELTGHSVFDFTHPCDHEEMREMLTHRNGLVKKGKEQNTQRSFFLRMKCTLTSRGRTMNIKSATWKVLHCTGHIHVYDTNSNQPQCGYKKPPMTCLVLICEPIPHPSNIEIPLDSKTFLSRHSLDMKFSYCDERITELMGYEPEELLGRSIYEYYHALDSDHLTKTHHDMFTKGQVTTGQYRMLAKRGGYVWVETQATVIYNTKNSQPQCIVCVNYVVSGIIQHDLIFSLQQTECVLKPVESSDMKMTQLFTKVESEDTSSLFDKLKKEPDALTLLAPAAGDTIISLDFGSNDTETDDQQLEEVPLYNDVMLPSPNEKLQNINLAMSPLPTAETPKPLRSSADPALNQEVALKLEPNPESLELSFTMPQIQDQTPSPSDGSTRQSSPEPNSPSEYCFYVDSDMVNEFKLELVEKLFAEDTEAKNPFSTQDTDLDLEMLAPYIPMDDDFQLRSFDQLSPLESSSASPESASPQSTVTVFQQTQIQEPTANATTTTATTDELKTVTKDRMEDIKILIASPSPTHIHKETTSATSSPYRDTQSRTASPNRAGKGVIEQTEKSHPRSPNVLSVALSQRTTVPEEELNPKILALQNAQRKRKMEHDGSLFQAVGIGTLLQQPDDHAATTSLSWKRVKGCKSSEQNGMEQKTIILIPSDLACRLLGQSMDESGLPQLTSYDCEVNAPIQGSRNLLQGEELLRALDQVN

Sequence of Paired box protein Pax-6 (Homo sapiens) (P26367 whole entry, looked up): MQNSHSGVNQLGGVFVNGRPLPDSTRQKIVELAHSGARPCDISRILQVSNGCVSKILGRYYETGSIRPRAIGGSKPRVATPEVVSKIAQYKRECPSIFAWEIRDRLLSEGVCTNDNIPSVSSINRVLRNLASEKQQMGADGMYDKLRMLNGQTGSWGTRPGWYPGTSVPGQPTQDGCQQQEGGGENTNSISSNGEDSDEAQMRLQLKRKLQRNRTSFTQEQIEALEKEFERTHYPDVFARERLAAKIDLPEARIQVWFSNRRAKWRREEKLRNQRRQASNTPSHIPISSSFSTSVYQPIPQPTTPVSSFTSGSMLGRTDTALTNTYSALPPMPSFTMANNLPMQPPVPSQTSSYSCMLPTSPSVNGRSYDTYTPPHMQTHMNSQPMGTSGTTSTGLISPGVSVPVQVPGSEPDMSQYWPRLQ

A word on the AC50: it is the concentration giving half of the maximal activity seen. In the case of `CC(C)C(=O)OCC(C)(C)C(OC(=O)C(C)C)C(C)C` (stereo not given), the result in [1], in experiment [2], in experiment [3], in experiment [4], in [6] and in experiment [7] was inactive. In addition, the outcome in [8], in [9], in experiment [10], in [11], in [12] and in experiment [13] was inactive. The result in [14], in [15], in [16], in experiment [17], in [18] and in experiment [19] was inactive. In experiment [5], the concentration at half-maximal activity (AC50) is 63.6 µM (active).
As for `CCC(C)c1cc([N+](=O)[O-])cc([N+](=O)[O-])c1O` (stereo not given), the outcome in experiment [1], in [2], in experiment [3], in [4], in [5] and in experiment [6] was inactive. In addition, the outcome in experiment [7], in [8], in experiment [9], in [10], in [11] and in experiment [13] was inactive. Further, the call in experiment [14], in experiment [15], in experiment [16] and in [18] was inactive. Besides, the concentration at half-maximal activity (AC50) in [12] is 8.83 µM (active); in experiment [17] it was 13.5 µM (active); in [19], 56.2 µM (active).
For `C1CC2OC2CC1C1CO1` (stereo not given), the result in [1], in experiment [2], in [3], in experiment [4], in experiment [5] and in experiment [6] was inactive. Further, the outcome in [7], in experiment [8], in experiment [9], in [10], in [12] and in experiment [13] was inactive. In addition, the outcome in experiment [14], in experiment [20], in experiment [15], in experiment [16], in experiment [17] and in experiment [18] was inactive. Further, the call in experiment [19] was inactive.
Regarding `ClC1=C(Cl)[C@]2(Cl)[C@@H]3[C@@H]4C[C@@H]([C@H]5O[C@@H]45)[C@@H]3[C@@]1(Cl)C2(Cl)Cl`, the result in [1], in [2], in experiment [3], in [4], in [6] and in experiment [7] was inactive. The result in [8], in experiment [9], in experiment [10], in experiment [11], in experiment [13] and in experiment [14] was inactive. In addition, the compound was called inactive in experiment [15], in experiment [16] and in experiment [19]. Moreover, the AC50 in experiment [5] is 1.04 µM (active); in experiment [12], 80.5 µM (active); in [17] it was 46.5 µM (active).
In the case of `N#Cc1ccc(N(CC(N)=O)CC(F)(F)F)cc1C(F)(F)F`, the outcome in [1], in experiment [2], in [4], in [5], in experiment [6] and in experiment [7] was inactive. In addition, the call in [8], in experiment [9], in experiment [10], in experiment [12], in experiment [13] and in [14] was inactive. Besides, the compound was classed as inactive in [15], in experiment [16], in experiment [17] and in experiment [19]. Besides, the concentration at half-maximal activity (AC50) in experiment [3] was 25.3 µM (active).
In the case of `C=CC(N)=O`, the outcome in experiment [1], in [2], in [3], in experiment [4], in experiment [5] and in experiment [6] was inactive. The result in [7], in experiment [8], in experiment [9], in [10], in experiment [11] and in experiment [12] was inactive. Further, the outcome in experiment [13], in experiment [14], in [15], in experiment [16], in [17] and in [19] was inactive.
